Broadly, the inhibition is the drop in the measured response relative to a control, in per cent.

In all, about 6,200 compounds went through this assay and about 2,900 (47%) were called active. No stated cut-off is given here; in the data, active means inhibition above about 50%; inactive means the rest. So high a share suggests a set chosen from earlier hits. This is one part of the list.

A short description of this test: Mycobacterium tuberculosis growth inhibition, primary screen (AID 1259343). Conditions: inhibition: at 10 µM, active compounds read high; outcome: 10 uM.
As to `Cc1cccc(-c2ccc(CNC(=O)c3ccc(=O)n(C)n3)cc2)c1`, the inhibition is 55.3% (active).

In the case of `Clc1ccc(CSc2nnc3nc[nH]n23)c(Cl)c1`, the inhibition was 90.4% (active).

Regarding `O=C(CN1CCCC1c1ccsc1)Nc1ccccc1Br` (configuration not stated), the inhibition is 41.9% (inactive).

For `O=C(CCc1nc2ccccc2s1)N1CCN(Cc2ccc(C(F)(F)F)cc2)CC1`, the inhibition is 88.1% (active).

In the case of `Cn1nc(C(F)(F)F)cc1-c1ccc(C(=O)O)s1`, the inhibition was 46.4% (inactive).

Take `Nc1ncc(Cc2cc(Cl)ccc2Cl)s1`: the inhibition was -17.2% (inactive).

As for `N#CC(=CC=Cc1ccc([N+](=O)[O-])o1)c1nc2ccccc2[nH]1`, the inhibition was 101% (active).

Regarding `CN(Cc1nc(COc2ccccc2)no1)CC1CCOCC1`, the inhibition is 29.5% (inactive).

Consider `O=C(Nc1cccc(-c2cscn2)c1)C1CCN(Cc2cccc(-c3ccco3)c2)CC1`, for which the inhibition was 86.2% (active).

Consider `CCCN(CC1CC1)c1oc(-c2ccc(F)cc2)nc1C#N`, for which the inhibition was 12.7% (inactive).

Regarding `CCCNC(=O)C(C)NC(=O)c1ccc(Oc2ccc(F)cc2)cc1` (configuration not stated), the inhibition was 62.5% (active).

`COc1ccc(-c2noc(Cc3ccc(F)c(Br)c3)n2)cn1`: the inhibition was 58.1% (active).

For the compound `S=C(NCC1CCCO1)Nc1ccc(N2CCCCC2)cc1` (configuration not stated), the inhibition was 60.7% (active).

Turning to `Cc1noc(-c2cccs2)c1C(=O)NCCOc1ccccc1`, the inhibition was -3.83% (inactive).

As to `O=S(=O)(NCc1ccc(F)cc1)c1ccc2c(c1)CCCC2`, the inhibition was 89.6% (active).

Turning to `Clc1cccc(-c2ccc3nnc(Cl)nc3c2)c1`, the inhibition is 101% (active).

For `O=c1c2ccccc2ncn1CCCCSc1ccccc1`, the inhibition is 89.1% (active).

As for `Oc1ccc(Br)cc1-c1nc2cnccn2c1NC1CCCC1`, the inhibition was 37.9% (inactive).

Take `C=CCc1c(C)nc2c(-c3cccc(Cl)c3)c(C)[nH]n2c1=O`: the inhibition is 99.8% (active).

Consider `C=CCNC(=S)NN=C1CCCCc2ccccc21`, for which the inhibition is -17.9% (inactive).

With `C=CCc1cc([N+](=O)[O-])ccc1O`, the inhibition was 101% (active).

In the case of `COC(=O)c1ccc(C(=O)NNc2nc3c(C)cccc3s2)cc1`, the inhibition was 99.7% (active).

`CC(=O)O[C@H]1C[C@@]2(C)[C@@H](C[C@@H](O)[C@H]3[C@@]4(C)CC[C@@H](O)[C@@H](C)C4CC[C@@]32C)/C1=C(\CCC=C(C)C)C(=O)O` (some centres not stated): the inhibition is 69.4% (active).

Consider `CC1c2cccn2CCN1Cc1csc(Nc2ccccc2)n1` (configuration not stated), for which the inhibition was 20.8% (inactive).

Consider `O=c1[nH]c(=S)ccn1-c1nc(-c2ccccc2)sc1-c1ccccc1`, for which the inhibition is 21.2% (inactive).

As for `CC(C)NC(=O)Nc1cccc(C(=O)Nc2ccc(C(C)C)cc2)c1`, the inhibition was 35.6% (inactive).

Turning to `CS(=O)(=O)N=C1C=C(S(=O)(=O)c2ccccc2)C(=O)c2ccccc21`, the inhibition was 30.9% (inactive).

For the compound `CCOC(=O)C1(Cc2cccc(C(F)(F)F)c2)CCN(Cc2ccc(C#CCCO)cc2)CC1`, the inhibition was 51.2% (active).

For the compound `CCOC(=O)c1cnc(SCc2ccc(Cl)cc2)nc1N`, the inhibition was 89.2% (active).

Consider `Cc1cc2cc(CNC(=S)Nc3ccccc3)ccc2n1C`, for which the inhibition is 49.3% (inactive).

In the case of `COc1ccc(F)c(CN2CCCC(CO)(Cc3cccc(Cl)c3)C2)c1` (configuration not stated), the inhibition is 31% (inactive).

For the compound `Cc1ccc(Cc2nc(CSCCc3ccccc3)cs2)cc1`, the inhibition was 63.4% (active).

On to `Cc1ccc(CN(C)C(=O)c2cc(Br)c[nH]2)o1`, for which the inhibition is 44.1% (inactive).

On to `CCOC(=O)c1c(C)c(C(=O)NCCC(C)C)c(C)n1Cc1ccccc1`, for which the inhibition is 56.4% (active).

As for `CCN1C(=O)SC(Nc2ccc(C)c(Cl)c2)C1=O` (configuration not stated), the inhibition is 96.3% (active).

As to `CCCCc1ccc(NC(=O)COC(=O)C23CCC(=O)N2CCS3)cc1` (configuration not stated), the inhibition was 95.3% (active).

Consider `Cc1ccc(C2=CCN(Cc3nc4ccsc4c(=O)[nH]3)CC2)cc1`, for which the inhibition was 94.7% (active).

As for `CCOC(=O)Cc1csc(NC(=O)c2csc(-c3cc4ccccc4[nH]3)n2)n1`, the inhibition was 65.7% (active).

As to `CCCCN(CC)C(=O)c1cc2c(=O)n3cccc(C)c3nc2s1`, the inhibition is 35.8% (inactive).

As to `COc1ccc(NC(=O)CNS(=O)(=O)c2cnn(C)c2)cc1Cl`, the inhibition was 85.8% (active).

As for `COc1ccccc1N1C(=O)CC(SC(N)=N/N=C(C)\C=C\c2ccc(N(C)C)cc2)C1=O` (configuration not stated), the inhibition is -2.66% (inactive).

In the case of `CC(=NNc1ncnc2sc3c(c12)CCC3)c1cc2ccccc2o1`, the inhibition was 24.7% (inactive).

As to `Cn1cnc([N+](=O)[O-])c1Sc1ncnc2nc[nH]c12`, the inhibition is 56.7% (active).

With `Cc1ccc(CSc2nc(CC(=O)NCC(C)C)cs2)cc1`, the inhibition was 58.9% (active).

As for `Clc1ccc(OCC2CCCNC2)c2ccccc12` (configuration not stated), the inhibition is 77.8% (active).

For `Cc1cc(C2=NNC(=NC3CCCC3)SC2)c(C)n1Cc1ccco1`, the inhibition is 99.4% (active).

With `CC(=O)c1cccc(CN2CCC(C(=O)Nc3ccc(-c4cccc(C)c4)cc3)CC2)c1`, the inhibition was 86.5% (active).

As for `CCC(CC)C(NC[c-]1[c-][c-][c-][c-]1)c1ccccc1.[Fe].[c-]1[c-][c-][cH-][c-]1` (configuration not stated), the inhibition was 36.6% (inactive).

Turning to `O=[N+]([O-])c1ccc(Sc2nnc(-c3ccco3)o2)c([N+](=O)[O-])c1`, the inhibition was 57.5% (active).

Consider `CCCc1ccc(C(O)c2ncc(-c3ccccc3C)[nH]2)cc1` (configuration not stated), for which the inhibition was 78% (active).

Take `CC(=O)Oc1ccc2c(=O)c(-c3ccc4c(c3)OCCO4)c(C)oc2c1OC(C)=O`: the inhibition is 26.1% (inactive).

Regarding `CC(=O)N1CCC(NC(=O)c2ccc(Oc3ccccc3)cc2)CC1`, the inhibition is 16.9% (inactive).

For `O=C(NS(=O)(=O)c1ccc(Cl)cc1F)c1cccc2cn[nH]c12`, the inhibition was 22.9% (inactive).

On to `COc1cccc(-c2cnnc(N3CCC(c4ccccc4F)C3)n2)c1` (configuration not stated), for which the inhibition was 41.2% (inactive).

As to `CC(=O)N1N=C(c2ccco2)OC1C(=O)N[C@@H]1C[C@@H]2C[C@H](C1C)C2(C)C` (some centres not stated), the inhibition was 8.4% (inactive).

As to `Cc1ccc(Cl)cc1Nc1ncccc1C(=O)N[C@H]1C[C@H]2CC[C@@H]1C2`, the inhibition was 9.89% (inactive).

In the case of `CCc1cc(=O)[nH]c(-n2nc(C)cc2NC(=O)c2ccco2)n1`, the inhibition is 100% (active).

As for `CCCCC/C=C\C/C=C\C/C=C\CCCCC(=O)N1CCN(Cc2cc(=O)c(OCc3cccc(F)c3)co2)CC1`, the inhibition is 16.1% (inactive).

As to `O=C(Nc1nnc(SCc2ccc(F)cc2)s1)c1ccccc1Br`, the inhibition was 27.4% (inactive).

Consider `CCOC(=O)C1=C(COC(=O)c2ccc([N+](=O)[O-])s2)NC(=O)NC1C` (configuration not stated), for which the inhibition was 21.7% (inactive).

In the case of `COc1cccc(C(C)N(C)Cc2nc(Cc3cccc(F)c3)no2)c1` (configuration not stated), the inhibition was 65.5% (active).

In the case of `CCn1nc(NC(C)=O)c2cc3ccc(C)cc3nc21`, the inhibition was -33.9% (inactive).

Regarding `CCc1ccc(Nc2nnc(SCC(=O)NC3CCCC3)s2)cc1`, the inhibition was 100% (active).

Take `Cc1cccc(NC(C)c2nnc(-c3cccs3)o2)c1C` (configuration not stated): the inhibition was 61.2% (active).

For the compound `Clc1ccc(CSc2ncccn2)cc1`, the inhibition was 55.1% (active).

In the case of `N#CC(=Cc1ccc(Sc2ccccc2)o1)C(=O)NC1CCCCC1`, the inhibition was 92.9% (active).

Consider `CCC1CCc2sc(C(=O)N=c3sccn3C)cc2C1` (configuration not stated), for which the inhibition was 37.3% (inactive).

On to `Fc1ccc(Nc2nc3cc(Cl)ccc3o2)cc1Cl`, for which the inhibition was -2.2% (inactive).

Turning to `COC(=O)Cc1ccc(NC(=O)c2cnccn2)cc1`, the inhibition is 87.5% (active).

On to `Cn1c(-c2ccccc2)nnc1C(C#N)C(=O)C1CC=CCC1` (configuration not stated), for which the inhibition is 93.3% (active).

Consider `O=C(CCc1ccc(O)cc1)N1CCOC(c2ccc(Cl)cc2)C1` (configuration not stated), for which the inhibition was 19.6% (inactive).

As to `CC1CCCC(NC(=O)c2cncc(Br)c2)C1` (configuration not stated), the inhibition is -31% (inactive).

With `CN(C)CCCNc1ncnc2c1c(-c1ccccc1)cn2-c1ccc(Br)cc1`, the inhibition is 97.2% (active).

For `Fc1ccccc1OCC1CCCN(Cc2nc(CC3CC3)no2)C1` (configuration not stated), the inhibition is 19.6% (inactive).

As to `Oc1c(C(c2ccc(Br)cc2)N2CCCC2)cc(Cl)c2cccnc12` (configuration not stated), the inhibition was 10.6% (inactive).

Consider `COc1ccc(-c2ccc(=O)n(Cc3ccccc3C)n2)cc1`, for which the inhibition is 27.4% (inactive).

With `CN(C)c1ccc(/C=C/C(=O)N(C)C2C3CC4CC(C3)CC2C4)cc1` (configuration not stated), the inhibition is 8.71% (inactive).

Consider `COc1ccc(CC2CCN(C(=O)Nc3cccc(F)c3)CC2)cc1`, for which the inhibition is 74.8% (active).

Regarding `Cc1cc(=O)[nH]c(-n2nc(C3CC3)cc2NC(=O)c2ccccc2F)n1`, the inhibition is 101% (active).

`CC(C(=O)O)c1ccc2c(c1)[nH]c1ccc(Cl)cc12` (configuration not stated): the inhibition was 86% (active).

Take `CC1CC(=O)NN1CC(=O)N1c2ccccc2OCC1c1ccccc1` (configuration not stated): the inhibition was 26.4% (inactive).

For `CC(=O)NC(c1ccccc1)(c1ccccc1)C(F)(F)F`, the inhibition was 7.55% (inactive).

As for `CC(NC(=O)CCC1CCCO1)c1ccc(Cl)s1` (configuration not stated), the inhibition is 21.7% (inactive).

In the case of `Cc1nc(Cc2noc(CC3CC4CCC3C4)n2)no1` (configuration not stated), the inhibition is 66.8% (active).

With `Cc1cc2c(cc1C)C(=O)C(N1CCOCC1)=C(c1ccccc1)C2=O`, the inhibition was 40.4% (inactive).

As to `Brc1ccc2cc(Oc3ncccn3)ccc2c1`, the inhibition was 5.33% (inactive).

Consider `Clc1ccccc1CSc1ncnc2c1nnn2Cc1ccccc1`, for which the inhibition is -14.6% (inactive).

Turning to `COc1ccc(CN2CCN(C(c3ccc(F)cc3)c3ccc(F)cc3)CC2)c(OC)c1OC`, the inhibition is 29.5% (inactive).

In the case of `O=C(Nc1cccc(-c2cccc(Cl)c2)c1)C1CCN(Cc2ccncc2)CC1`, the inhibition is 92.8% (active).

As for `CN(Cc1ccc(Cl)cc1)c1nccc(-c2cc(C(=O)O)ccn2)n1`, the inhibition was 17.6% (inactive).

Regarding `CCc1c(C)nc(-n2nc(C)cc2NC(=O)c2ccc(OC)cc2)[nH]c1=O`, the inhibition is 99.8% (active).

On to `CC1CCCN(S(=O)(=O)NCc2ccccc2Cl)C1` (configuration not stated), for which the inhibition was -12.8% (inactive).

Consider `O=C(NNc1ccc(Cl)c(Cl)c1)c1ccc(NC(=O)C2CC2)cc1`, for which the inhibition was 96.5% (active).

Regarding `CC(C)c1nnc(NC(=O)c2cccc(I)c2)s1`, the inhibition is 90.6% (active).

In the case of `CCOc1c(Br)cc(C=CC(=O)c2ccc(OC)cc2)cc1OC`, the inhibition was 14.3% (inactive).

Regarding `COc1cccc(-c2coc3c(C)c4oc(=O)c(CCC(=O)O)c(C)c4cc23)c1`, the inhibition is 47% (inactive).

As to `CNc1snc(C)c1C(=O)OCc1ccc(-n2cccn2)cc1`, the inhibition was 50.2% (active).

Regarding `Cc1nn(-c2ccccc2)c(N)c1N=Nc1cccc(Cl)c1`, the inhibition was 56% (active).

For the compound `CN(C)S(=O)(=O)c1ccc(CNc2cc(F)ccc2Cl)o1`, the inhibition was -3.01% (inactive).

Regarding `Cc1oc2nc[nH]c(=O)c2c1C(=O)Nc1ccc(C(C)(C)C)cc1`, the inhibition is 39.2% (inactive).

Turning to `c1ccc(-c2ccc(CCC3CCN(Cc4cccs4)CC3)cc2)cc1`, the inhibition was 43.2% (inactive).

Turning to `S=c1[nH]nc(Cc2ccccc2)o1`, the inhibition was -26.6% (inactive).

Turning to `COc1ccc(-c2nc(CN3CCN(c4nc5ccccc5s4)CC3)c(C)o2)c(OC)c1`, the inhibition is 15.8% (inactive).

On to `COCC(=O)Nc1nc2cc(C(F)(F)F)ccc2n1Cc1ccco1`, for which the inhibition was 62.6% (active).

With `C=CCN=c1scc(-c2ccc(C)c(C)c2)n1N=Cc1cccnc1`, the inhibition is -28% (inactive).

Turning to `Nc1nccnc1C(=O)NCCSCc1ccsc1`, the inhibition is -5.01% (inactive).

Take `CCCc1cc(=O)[nH]c(-n2nc(C)cc2NC(=O)c2ccc(F)cc2)n1`: the inhibition was 101% (active).

Values taken from PubChem BioAssay AID1259343 (VanderVen Lab, College of Veterinary Medicine, Cornell …, 2017).
